# Source: PubChem BioAssay
# IL1B cytotox: cytotoxicity in IL-1B stimulated HUVEC, primary screen, cytotoxicity control for IL-1B NFkB translocation project, imaging, Hoechst nuclear count, IL-1B stimulus; AID 845, 2007; HUVEC cell count loss; cell count reduction, % at 2 µM; actives 0.41% (n = 94,000);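 active = cell count reduction more than 3 SD above the screen-wide mean, cut at about 70% in these data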;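 note: normalized per plate to untreated control cells as the no-loss baseline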
# IL1B NFkB pot: enhancers of NFkB p65 translocation in HUVEC – imaging, IL-1B stimulus, high-content imaging, primary screen | HUVEC IL-1B NFkB p65 nuclear translocation imaging | activation, % at 2 µM | actives 0.3% (n = 94,000);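 active = activation above 40%, about the mean plus 3 SD, also judged a hit on visual image review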;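 note: percent activation is computed from the nuclear over cytoplasmic p65 intensity ratio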
# IL1B NFkB inh: inhibitors of IL-1B driven NFkB p65 nuclear import, primary screen, imaging, HUVEC, IL-1B stimulus, high-content imaging; HUVEC IL-1B NFkB p65 nuclear translocation imaging; inhibition, % at 2 µM; actives 0.43% (n = 94,000); AID 796, 2007;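 active = inhibition above about 30% together with a positive call from visual inspection of the well image, limit read from the data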;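 note: nuclear over cytoplasmic p65 intensity ratio measured by imaging; 0% = IL-1B stimulated DMSO wells and 100% = unstimulated DMSO wells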
# TNFa cytotox: cytotoxicity in TNFa-stimulated HUVEC, primary screen, cytotoxicity control for VCAM1 expression modulator project, imaging, Hoechst nuclei count; HUVEC TNFalpha-stimulated, Hoechst cell count; cell count reduction, % at 2 µM; actives 0.17% (n = 93,000); AID 848, 2007;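 active = cell count reduction exceeding the screen mean by over 5 SD, scaled to untreated wells per plate, cut at about 78% in these data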;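 note: cells counted after 24 h of TNF alpha exposure following the 1 h pretreatment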
# F-actin modifier: modifiers of F-actin cytoskeleton organization, primary screen, imaging, HUVEC, phalloidin staining, high-content imaging; HUVEC TNFa F-actin phalloidin imaging; inhibition, % at 2 µM; actives 0.18% (n = 91,000); AID 836, 2007;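 active = inhibition above the batch mean plus 3 SD and confirmed as a hit by visual image inspection, cut at about 30% in these data, passing the limit was not always enough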
# VCAM1 TNFa inh: inhibitors of TNFa-induced VCAM1 expression, primary screen, imaging, HUVEC, TNFa stimulus, immunofluorescence; HUVEC TNFa-induced VCAM-1 immunofluorescence, high-content imaging; actives 0.48% (n = 95,000); inhibition, % at 2 µM; AID 802, 2007;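 active = inhibition above the batch mean plus 3 SD, with images confirmed as a hit by eye, cut at about 37% in these data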;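 note: 0% = TNF-stimulated DMSO wells and 100% = unstimulated control wells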
# An asterisk follows results filed as active; x = no result shown. A selection: hits, their analogues and other compounds. The true share with any hit is near 1.6%.
SMILES,IL1B cytotox,IL1B NFkB pot,IL1B NFkB inh,TNFa cytotox,F-actin modifier,VCAM1 TNFa inh
COc1cc(C(=O)N/N=C/c2ccsc2C)cc(OC)c1OC,22,-21,21,55,-58,57*
Cc1ccc2c(c1)N(CCC(=O)NCCCOC(C)C)C(=O)C(C)O2 (stereo not drawn),4,17,-17,-38,-2,0
CCN1C(=O)/C(=C/N(C(C)=O)c2ccccc2)N(c2ccccc2)C1=S,-29,-43,43*,-16,3,10
CCC(C)Oc1cccc(OCCCCN2C(=O)NC(C)(C)C2=O)c1 (stereo not drawn),-4,13,-13,x,100*,x
O=C(NC1CCN(Cc2ccccc2)CC1)C1CCCN(S(=O)(=O)c2cccc3nonc23)C1 (stereo not drawn),-21,-46,46*,-16,-2,7
COc1ccc(NC(=O)CSc2nnc(C3CC3)n2N)cc1,-6,12,-12,0,-10,-18
O=C(CSc1nnc(CNc2cccc(C(F)(F)F)c2)n1Cc1ccco1)NCc1ccco1,-38,69*,-69,-4,-40,-6
COc1ccc(NS(=O)(=O)c2cc(OC)ccc2NC(=O)c2cc(C)oc2C)cc1,22,-3,3,28,-23,18
Cc1ccccc1C(=O)Nc1ccccc1-n1cccc1,0,40*,-40,-3,-12,-35
Cc1ccccc1C(=O)OCCCN=C1NS(=O)(=O)c2ccccc21,12,-10,10,8,-21,-13
CCCCOCCCNC(=O)c1cccs1,-47,-2,2,-77,36,90*
Cc1cc(Cl)ccc1OCCCC(=O)N1CCCc2ccccc21,-4,25,-25,-10,-6,-5
COc1cc(NC(=S)NC(C)=O)ccc1NC(=O)C(C)C,17,0,0,95*,12,68
C=CCCCOc1ccc(C(=O)O)cc1,8,2,-2,35,-37,76*
O=C(c1ccc(F)cc1)N1CCCCC(Sc2nnnn2-c2ccccc2)C1=O (stereo not drawn),1,15,-15,12,-7,-8
CCNc1nc(NC(C)C)nc(Oc2ccc(/C=N/O)cc2)n1,-17,-4,4,31,x,-1
CCCCCOc1ccccc1C(=O)NCCC(=O)O,-13,0,0,14,-7,12
O=C(c1ccc2ccccc2c1)N1CCN(c2ccc([N+](=O)[O-])c(N3CCOCC3)c2)CC1,-33,45*,-45,1,-60,15
COc1ccc(-c2cc(C(F)(F)F)nc(-n3cc(Br)cn3)n2)cc1,10,54*,-54,8,x,-27
COc1ccc(-n2c(C)cc(C(=O)Cn3c(NCCO)nc4ccccc43)c2C)cc1,4,41*,-41,-5,-17,3
Cc1ccc(C)c(N2CCN(C(=O)Cn3c(=O)[nH]c4ccsc4c3=O)CC2)c1,14,2,-2,-16,x,4
CC(C)(C)NC(=O)c1cccc(NC(=O)CSc2ccccc2)c1,11,-3,3,-11,12,6
O=C(c1ccc(CS(=O)(=O)c2cccc(C(F)(F)F)c2)o1)N1CCN(c2ccccn2)CC1,-5,24,-24,-26,-12,11
Nc1ccccc1NC(=O)c1ccccc1N,-14,-9,9,93*,-3,81*
Cc1cc(C(=O)NN)c2cc(Br)ccc2n1,19,-4,4,52,12,56*
SMILES,IL1B cytotox,IL1B NFkB pot,IL1B NFkB inh,TNFa cytotox,F-actin modifier,VCAM1 TNFa inh
COC(=O)[C@@H]1[C@@H](C#N)C2(c3ccccc3-c3ccccc32)N(c2ccc(Cl)cc2)N1C#N,-24,5,-5,-27,0,8
COC(=O)c1sccc1NC(=O)C12CC3CC(CC(C3)C1)C2,5,0,0,x,-12,-4
Cc1ccc2[nH]c3c(c2c1)CCCC3=O,15,0,0,14,-24,11
Cc1ccc(NC(=S)NCC2CCCO2)cc1C (stereo not drawn),91*,-11,11,-7,16,-9
CC(C)CC(=O)O/N=C1\C(=O)N(c2ccccc2)c2ccccc21,-31,-5,5,-7,23,9
O=C(NCc1ccccn1)C1CCN(Cc2cnn(-c3ccccc3)c2-n2cccc2)CC1,5,4,-4,10,-6,15
COCCn1nnnc1C(C(C)C)N1CCN(C(=O)c2ccco2)CC1 (stereo not drawn),88*,-29,29,3,-18,-10
Cc1cc(NS(=O)(=O)c2ccc(NC(=O)CCCOc3ccccc3)cc2)no1,9,45*,-45,1,-21,7
CC(=O)Nc1ccccc1-c1nc2ccccc2nc1OCC(=O)c1ccc2ccccc2c1,-47,-2,2,-8,4,4
CCCC(=O)Nc1ccc(NC(=O)C2CC2)cn1,13,8,-8,x,x,x
CSc1ccccc1NS(=O)(=O)c1ccccc1,-7,-7,7,-23,-8,-5
COc1ccc2cc3cc(C(=O)NCCN4CCN(c5ccccc5F)CC4)oc3nc2c1,-11,45*,-45,-20,-36,-4
O=C(/C=C/c1cccs1)c1ccc(Br)cc1,-21,107*,-107,-9,-21,6
CCCCn1nnnc1SCC(=O)Nc1ccc(N(C)C)cc1,-17,30,-30,-1,-42,1
Cc1ccnc(NC(=O)c2cccc(NS(=O)(=O)c3ccccc3C)c2)c1,-9,2,-2,-29,9,-2
CCc1ccc(NC(=O)Cn2nc(C(F)(F)F)c3c2CCC3)cc1,-2,9,-9,-8,0,8
COc1ccccc1NC(=O)N1CCC(c2nc3cc(C)c(C)cc3[nH]2)CC1,5,-1,1,2,-7,5
O=C(c1ccccc1F)N(Cc1ccc2c(c1)OCO2)Cc1cc2cc3c(cc2n2nnnc12)OCO3,-2,6,-6,48,0,24
Cc1ccc(-c2cc(N)n(-c3ccccc3)n2)cc1,-18,-67,67*,-9,-12,-1
Cc1cc(C)c(S(=O)(=O)/N=C2\C=CC(=O)C(Cl)=C2)c(C)c1,23,-31,31*,-5,-18,2
Cc1cccc(N2CCN(C(=O)c3ccc(CS(=O)(=O)c4ccccc4C)o3)CC2C)c1 (stereo not drawn),7,49*,-48,48,-46,15
